Assay outcomes from PubChem.
A selection: hits, their analogues and other compounds. The true share with any hit is near 2.7%.
KKLEB cytotox = cytotoxicity in KKLEB CF airway cells, primary screen, cytotoxicity control for CF NF-kB inhibitor project, cell-based, uHTS, fluorescence assay plates; 0.36% of 360,000 active; AID 602141, 2011; activity change (cytotoxicity), % at 5 µM; KKLEB CF airway cells viability, ATPlite luminescence, overnight; hits give low values; cells stimulated with P. aeruginosa culture filtrate;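 active = corrected activity change at or below -50% at 5 µM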
CF NFkB inh = inhibitors of PAF-induced NF-kB signaling, primary screen, cell-based, GFP fluorescence, uHTS | inhibition, % at 5 µM | 0.86% of 360,000 active | KKLEB NF-kB-GFP reporter, GFP fluorescence overnight;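 active = at least 50% inhibition at 5 µM, scaled per plate between neutral and stimulator controls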;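 also: PAF is a Pseudomonas aeruginosa culture filtrate used as stimulus; plate controls were PAF-stimulated DMSO wells for no effect and unstimulated DMSO wells for full effect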
HIF-2a inh = HIF-2a reporter inhibitors, primary screen, luminescence, 786-0 RCC cells | 786-0 RCC cells HIF-2a reporter, luciferase luminescence, overnight | inhibition, % at 18.8 µM | 0.72% of 360,000 active | AID 624352, 2012;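 active = inhibition of the luminescence signal of 40% or more relative to plate controls, in a single-dose primary screen at 18.75 µM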
Shn3 inh set2 = reduction of Shn3 3'UTR firefly luciferase signal, primary screen, Schnurri-3 inhibitor project, cell-based, Clone20 osteoblasts, set 2 | inhibition, % at 12.5 µM | 0.52% of 360,000 active | Clone20 osteoblast Shn3 3'UTR firefly luciferase, 24 h | AID 588674, 2011;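 active = mean inhibition of at least 75% with every replicate also reaching 75%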;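 also: 0% = median of neutral control wells and 100% = pilot-screen positive control compound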
TRPM1 prom inh = inhibitors of MITF-dependent TRPM1 promoter reporter, primary screen, cell-based, SK-MEL-5, single point, luciferase | SK-MEL-5 TRPM1 promoter luciferase, 24 h | inhibition, % at 12.5 µM | 0.83% of 330,000 active;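 active = mean inhibition across replicates of 60% or more, whatever share of single replicates reaches that level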
Peg3 promoter = Peg3 promoter-driven luciferase inhibitors, primary screen, cell-based, HeLa, luciferase luminescence | HeLa PEG-Prom luciferase reporter, overnight | inhibition, % at 20 µM | 1.7% of 360,000 active | AID 588405, 2011;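 active = inhibition of at least 50% at 20 µM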
CF NFkB conf = inhibitors of PAF-induced NF-kB signaling, retest, confirmation, cell-based, GFP fluorescence, single concentration; shares compounds with CF NFkB inh; KKLEB CF airway cells, overnight; inhibition, % at 5 µM; 64% of 1,300 active; AID 602472, 2012; in the data active = inhibition above about 40%;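 also: stimulus PAF is a Pseudomonas aeruginosa filtrate and not platelet activating factor; plate controls were DMSO wells with stimulus for no effect and unstimulated DMSO wells for full effect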
* = called active by the depositor; ! = a repeat was not active.

Results for CC1(C)CC(=O)C2=C(C1)N(CCN1CCOCC1)C1=C(C(=O)CC(C)(C)C1)C2c1ccc(Cl)cc1 ?
KKLEB cytotox: 0; CF NFkB inh: 57*; HIF-2a inh: 24; Shn3 inh set2: 4; TRPM1 prom inh: -7; Peg3 promoter: -4; CF NFkB conf: 3

What do the screens show for `O=C(Nc1cccc(S(=O)(=O)N2CCCCC2)c1)Nc1ccc(Cl)cc1Cl`?
KKLEB cytotox: -46; CF NFkB inh: 58*; HIF-2a inh: -37; Shn3 inh set2: 15; TRPM1 prom inh: 15; Peg3 promoter: 52*; CF NFkB conf: 67*

What do the screens show for `COc1ccc(OC)c(-c2nnc3n2N=C(c2ccc(OC)c(OCC4CC4)c2)CS3)c1`?
KKLEB cytotox: 7; CF NFkB inh: 60*; HIF-2a inh: 29; Shn3 inh set2: 6; TRPM1 prom inh: 65*; Peg3 promoter: 33; CF NFkB conf: 84*

Results for C[C@]12C=CC(=O)C=C1CCC1C3CC[C@](O)(C(=O)CO)[C@@]3(C)CC3OC312 (stereo partly specified) ?
KKLEB cytotox: 6; CF NFkB inh: 13; HIF-2a inh: 24; Shn3 inh set2: -3; TRPM1 prom inh: 2; Peg3 promoter: 0

How did Cc1ccc(-c2c(C#N)c(N)n3c(nc4ccccc43)c2C#N)cc1 do in these assays?
KKLEB cytotox: -37; CF NFkB inh: 55*; HIF-2a inh: -1; Shn3 inh set2: 38; TRPM1 prom inh: 10; Peg3 promoter: 47; CF NFkB conf: 50*

How did COc1ccccc1/C=N/NC(=O)c1ccc(C)nc1 do in these assays?
KKLEB cytotox: 13; CF NFkB inh: -15; HIF-2a inh: 22; Shn3 inh set2: 8; TRPM1 prom inh: 8; Peg3 promoter: 9

How did O=C(NCc1cccnc1)c1cc(C2CCCN(C(=O)c3cccc(O)c3)C2)on1 (stereo unspecified) do in these assays?
KKLEB cytotox: -22; CF NFkB inh: 27; HIF-2a inh: 4; Shn3 inh set2: -13; Peg3 promoter: -2

Results for O=C(c1cc2nc(-c3ccccc3)cc(-c3ccccc3)n2n1)N1CCCC1 ?
KKLEB cytotox: 5; CF NFkB inh: -8; HIF-2a inh: 24; Shn3 inh set2: 17; TRPM1 prom inh: 1; Peg3 promoter: 18

Results for COc1ccc(CNC(=O)C(c2ccco2)N(Cc2cccs2)C(=O)Cc2cccs2)cc1 (stereo unspecified) ?
KKLEB cytotox: 0; CF NFkB inh: 8; HIF-2a inh: 6; Shn3 inh set2: 32; TRPM1 prom inh: -1; Peg3 promoter: 39

Results for CCOC(=O)c1ccc(NC(=O)c2c(N)n(Cc3ccccc3)c(=O)[nH]c2=O)cc1 ?
KKLEB cytotox: -48; CF NFkB inh: 58*; HIF-2a inh: 3; Shn3 inh set2: 27; TRPM1 prom inh: 39; Peg3 promoter: 10; CF NFkB conf: 33

How did COc1ccc(N2CSC(=S)N(c3ccc(OC)cc3)C2)cc1 do in these assays?
KKLEB cytotox: -4; CF NFkB inh: 8; HIF-2a inh: -67; Shn3 inh set2: 5; Peg3 promoter: -44

Results for COC(=O)c1ccc(C(=O)N(Cc2ccccc2)c2ccccc2)cc1 ?
KKLEB cytotox: 3; CF NFkB inh: 13; HIF-2a inh: 1; Shn3 inh set2: 13; TRPM1 prom inh: -1; Peg3 promoter: 19

How did OCCNc1ncnc2c1ncn2[C@H]1CN(C2CCCC2)C[C@@H](CO)O1 do in these assays?
KKLEB cytotox: -7; CF NFkB inh: 4; HIF-2a inh: -3; Shn3 inh set2: 5; Peg3 promoter: 1

What do the screens show for `CCCCOC(=O)Nc1ccc(S(=O)(=O)Nc2nc(C)cc(C)n2)cc1`?
KKLEB cytotox: 2; CF NFkB inh: 53*; HIF-2a inh: 21; Shn3 inh set2: 10; TRPM1 prom inh: 8; Peg3 promoter: 9; CF NFkB conf: 39

What do the screens show for `Cc1cnc(C=O)c2cccc([N+](=O)[O-])c12`?
KKLEB cytotox: -38; CF NFkB inh: 83*; HIF-2a inh: 15; Shn3 inh set2: 3; Peg3 promoter: 19; CF NFkB conf: 65*

What do the screens show for `Oc1cc2c(cc1C(c1ccc(Br)cc1)N1CCCC1)OCO2` (stereo unspecified)?
KKLEB cytotox: -21; CF NFkB inh: 53*; HIF-2a inh: 10; Shn3 inh set2: -1; TRPM1 prom inh: -4; Peg3 promoter: 6; CF NFkB conf: 33

Results for N#Cc1ccsc1NC(=O)c1ccc(Cl)c([N+](=O)[O-])c1 ?
KKLEB cytotox: -25; CF NFkB inh: 50*; HIF-2a inh: -105; Shn3 inh set2: -36; TRPM1 prom inh: -14; Peg3 promoter: -164; CF NFkB conf: 68*

What do the screens show for `N=c1c2c(n(Cc3ccccc3)c3c1CCC3)CCC2`?
KKLEB cytotox: 1; CF NFkB inh: 8; HIF-2a inh: 12; Shn3 inh set2: 69; TRPM1 prom inh: 50; Peg3 promoter: 16

Results for COc1cc(C(=O)N(C)C2CCCCC2)cc(OC)c1OC ?
KKLEB cytotox: -4; CF NFkB inh: -18; HIF-2a inh: -7; Shn3 inh set2: 3; Peg3 promoter: 5

How did CC(C)N1C(=O)S/C(=C\c2ccc(-c3ccc(Cl)c(C(=O)O)c3)o2)C1=O do in these assays?
KKLEB cytotox: -3; CF NFkB inh: 0; HIF-2a inh: -180; Shn3 inh set2: -73; TRPM1 prom inh: -55; Peg3 promoter: -188

What do the screens show for `Cn1c(/N=C(\N)c2ccccc2)nc2ccccc21`?
KKLEB cytotox: -6; CF NFkB inh: -18; HIF-2a inh: -226; Shn3 inh set2: -151; Peg3 promoter: -341

What do the screens show for `COc1cc2c(c(OC)c1OC)-c1ccc(NCc3ccccc3)c(=O)cc1C(NC(C)=O)CC2` (stereo unspecified)?
KKLEB cytotox: -37; CF NFkB inh: 64*; HIF-2a inh: 24; Shn3 inh set2: 21; Peg3 promoter: 1; CF NFkB conf: 87*

Results for Brc1ccc2ncnc(NCc3ccco3)c2c1 ?
KKLEB cytotox: -8; CF NFkB inh: 54*; HIF-2a inh: -18; Shn3 inh set2: 41; TRPM1 prom inh: -6; Peg3 promoter: -40; CF NFkB conf: 58*

What do the screens show for `CC(=O)c1ccc(Nc2ncnc3ccc(Br)cc23)cc1`?
KKLEB cytotox: -27; CF NFkB inh: 60*; HIF-2a inh: 17; Shn3 inh set2: 0; Peg3 promoter: -9; CF NFkB conf: 46*
